Results reported in PubChem BioAssay (NCATS).
Inconclusive results are not listed. Activity calls are given as the source filed them. Calls follow the shape of the dose curve; as a rule, active = well fitted cell-killing curve with a large enough effect; inconclusive = small, poorly fitted or top-dose-only effect, or effect the other way; inactive = no such curve, though single readings can be large or run the other way.

Assay: Viability qHTS for spleen associated tyrosine kinase inhibitor (SYKi) naive MV4-11 cells (AID 1963823); also: nearly all actives have a fitted effect of over 40% in size
Details: MV4-11 AML viability, CellTiter-Glo luminescence, 72 h; series mostly up to 45 µM; viability (% of control): at the top concentration
How it was run: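 CellTiter-Glo luminescence, 10 min room-temperature incubation, gave viability. Cells: naive MV4-11 (500/well), treated 72 hr at 37 C, 5% CO2.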
Potency is read from the fitted curve at half-maximal effect.

Structure (SMILES)	viability (% of control)	Potency
CN1[C@H]2C[C@H](OC(=O)[C@H](CO)c3ccccc3)C[C@@H]1[C@@H](O)C2	88% (inactive)	
O=C1C[C@@H]2OCC=C3CN4CC[C@]56c7ccccc7N1[C@H]5[C@H]2[C@H]3C[C@H]46	61% (inactive)	
COC1=CC(=O)O[C@@H](CCc2ccccc2)C1	82.3% (inactive)	
CCOP(=O)(OCC)Oc1ccc2c(C)cc(=O)oc2c1	72.5% (inactive)	
COC1CC(O[C@H]2CC[C@]3(C=O)C4CC[C@]5(C)[C@@H](C6=CC(=O)OC6)CC[C@]5(O)[C@@H]4CC[C@]3(O)C2)OC(C)C1O[C@@H]1O[C@H](CO)[C@@H](O)[C@H](O)[C@H]1O (some centres undefined)		0.0862 µM (active)
CN(CC[C@H](N)CC(=O)N[C@H]1C=C[C@@H](n2ccc(N)nc2=O)O[C@@H]1C(=O)O)C(=N)N	83.5% [at 9.25 µM] (inactive)	
COC(=O)C12C(=O)C(C)(O)C(=O)C1(C)C(C)=CC1C34CCC(OC3=O)C(C)(C)C4CCC12C (centres undefined)	75.9% [at 17.3 µM] (inactive)	
CN1CCc2cc3c(cc2C1C1OC(=O)c2c1ccc1c2OCO1)OCO3 (centres undefined)	84.8% (inactive)	
CCc1[nH]c2ccc(OC)cc2c1CCN(C)C		10.3 µM (active)
CC(C)=C1CC[C@]23CO[C@H](C2)[C@@](O)(C(=O)O)CCC13 (some centres undefined)	57.2% (inactive)	
c1ccc2c(c1)Nc1ccccc1S2	56.4% (inactive)	
S=C(NC1CCCCC1)N1CCC(c2cnc[nH]2)CC1	74.1% (inactive)	
FC(F)(F)c1cccc(C2=CCN(CCc3ccc4ccccc4c3)CC2)c1	79.7% (inactive)	
C[C@H]1C(=O)O[C@H]2[C@H](O)[C@]34C5OC(=O)[C@]3(O[C@@H]3OC(=O)[C@H](O)C34[C@H](C(C)(C)C)[C@H]5O)C12O (some centres undefined)	93.7% [at 17.3 µM] (inactive)	
CC(=O)O[C@@H]1[C@H]2CC[C@H]3[C@@](C)(O)[C@@H]4C[C@H](O)C(C)(C)[C@@]4(O)[C@H](O)C[C@@]13C[C@@]2(C)O	73% [at 17.3 µM] (inactive)	
CC[C@H]1C2CC3[C@@H]4N(C)c5ccccc5[C@]45C[C@@H]([C@H]2[C@H]5O)N3[C@H]1O	66.4% (inactive)	
CC[C@@H]1C[C@H]2CC[C@H](O2)[C@H](C)C(=O)O[C@@H](C)C[C@@H]2CC[C@@H](O2)[C@@H](C)C(=O)O[C@H](C)C[C@H]2CC[C@H](O2)[C@H](C)C(=O)O[C@@H](C)C[C@@H]2CC[C@@H](O2)[C@@H](C)C(=O)O1		0.0343 µM (active)
C=CCC1=C(C)C(OC(=O)C2C(C=C(C)C)C2(C)C)CC1=O (centres undefined)		5.45 µM (active)
O=C1CN=C(c2ccccc2Cl)c2cc(Br)ccc2N1	66.5% (inactive)	
Fc1cc(F)c2c(c1)[C@H]1C=CC[C@H]1C(c1cccnc1)N2 (some centres undefined)		2.91 µM (active)

Structure (SMILES)	viability (% of control)	Potency
C=C1[C@@H](C)[C@H]2[C@H](Cc3ccccc3)NC(=O)[C@]23OC(=O)/C=C/C(=O)CCC[C@@H](C)C/C=C/[C@H]3[C@@H]1O		0.92 µM (active)
N#CC(O[C@@H]1O[C@H](CO)[C@@H](O)[C@H](O)[C@H]1O)c1ccccc1 (some centres undefined)	73.2% (inactive)	
CC(C)(NC(=O)[C@@H](N)Cc1ccc(O)cc1)C(=O)N[C@@H](Cc1cc2ccccc2[nH]1)C(=O)N[C@@H](Cc1ccccc1)C(=O)O		3.35 µM (active)
CC(=O)OC12C(O)C(C)C3(O)C4C=C(C)C(=O)C4CC(CO)=CC3C1C2(C)C (centres undefined)	109% [at 17.3 µM] (inactive)	
O=C(O)c1ccnc2cc(C(OCCN3CCCCC3)c3ccccc3Cl)[nH]c12 (centres undefined)	88.4% (inactive)	
CC1=CC2/C=C(\C)CCC(O)C(O)/C=C/C(=O)OC23C(=O)NC(CC(C)C)C3C1C (centres undefined)		7.96 µM (active)
CCC1C2CC3C4N(C)c5ccccc5C45CC(C2C5O)N3C1O (centres undefined)	4.21% (inactive)	
O=C(O)c1cc(Oc2ccc(C(F)(F)F)cc2Cl)ccc1[N+](=O)[O-]	64.4% (inactive)	
C=C1C[C@]2(O)[C@@]3(C)CCC(=O)C(C)(C)C3=C(O)C(=O)[C@@]2(C)[C@@H]2C(=O)O[C@@](C)(C(=O)OC)C(=O)[C@@]12C	69.6% [at 17.3 µM] (inactive)	
COC1CC(O[C@H]2CC[C@]3(C)C4CC[C@]5(C)[C@@H](C6=CC(=O)OC6)[C@@H](OC(C)=O)C[C@]5(O)C4CC[C@@H]3C2)OC(C)C1O[C@@H]1O[C@H](CO)[C@@H](O)[C@H](O)[C@H]1O (some centres undefined)		0.306 µM (active)
CCC(C)(O)C1(C(=O)O)COC(=O)C1 (centres undefined)	82.9% [at 91.9 µM] (inactive)	
N#CC(OC1OC(COC2OC(CO)C(O)C(O)C2O)C(O)C(O)C1O)c1ccccc1 (centres undefined)	82% [at 17.3 µM] (inactive)	
COc1ccc2c(c1)[nH]c1c(C)nccc12		13 µM (active)
NC(=O)c1ncn2c1CN=C(c1ccccc1Br)c1cc(F)ccc1-2		20.6 µM (active)
CC(=O)OC1CC(O)C(C)(C)C2CC(OC(C)=O)C3(C)C(CCC4(C)C(c5ccoc5)C(=O)C5OC543)C12C (centres undefined)	69.8% [at 17.3 µM] (inactive)	
Clc1ccc([C@]23CNC[C@H]2C3)cc1Cl	70.8% (inactive)	
CCC(C)(OC(C)=O)C(=O)O[C@H]1[C@H](OC(C)=O)C[C@@H]2[C@@](C)([C@@H]3C[C@H]4C=CO[C@H]4O3)[C@H](C)C[C@H](OC(C)=O)[C@@]2(COC(C)=O)[C@@]12CO2 (some centres undefined)	80.6% [at 17.3 µM] (inactive)	
Nc1ccn(CC(CO)OCP(=O)(O)O)c(=O)n1 (centres undefined)	80.7% (inactive)	
C[C@@H]1O[C@@H](OC2CCC3(C=O)C(CCC4C3CCC3(C)C(C5=CC(=O)OC5)C(O)CC43O)C2)[C@H](O)[C@H](O)[C@H]1O[C@@H]1O[C@H](CO)[C@@H](O)[C@H](O)[C@H]1O (some centres undefined)		2.17 µM (active)
